Results taken from PMC9911399, “Two distinct binding modes provide the RNA-binding protein RbFox with extraordinary sequence specificity”.
Positions count from the first letter of the chain named. Whole data set: some 16,000 sequences, median “ka relative to ugcaugu” near 0.096, cut for the highest 2% near 0.35. This excerpt belongs to a sample that is enriched for the highest values.

B1: GGGCCAA (DNA:RNA)
RNA: GGGAGACCGGAAUUCAGAUUGUCCGGGCCAAUUAAAUCCCGUCGUAGCCACCA
DNA 1: CAATCTGAATTCCGGTCTCCC
DNA 2: TGGTGGCTACGACGGGATT
B2: UUCGUCU (DNA:RNA)
RNA: GGGAGACCGGAAUUCAGAUUGUCCUUCGUCUUUAAAUCCCGUCGUAGCCACCA
DNA 1: CAATCTGAATTCCGGTCTCCC
DNA 2: TGGTGGCTACGACGGGATT
B3: GGACUAG (DNA:RNA)
RNA: B1 RNA with G27A, C29U, A31G
DNA 1: CAATCTGAATTCCGGTCTCCC
DNA 2: TGGTGGCTACGACGGGATT
B4: ACCCGUU (DNA:RNA)
RNA: B2 RNA with U25A, U26C, G28C, U29G, C30U
DNA 1: CAATCTGAATTCCGGTCTCCC
DNA 2: TGGTGGCTACGACGGGATT
B5: AUGGCUC (DNA:RNA)
RNA: B1 RNA with G25A, G26U, C28G, A30U, A31C
DNA 1: CAATCTGAATTCCGGTCTCCC
DNA 2: TGGTGGCTACGACGGGATT
B6: UAUUUAA (DNA:RNA)
RNA: B1 RNA with G25U, G26A, G27U, C28U, C29U
DNA 1: CAATCTGAATTCCGGTCTCCC
DNA 2: TGGTGGCTACGACGGGATT
B7: AGCAGCG (DNA:RNA)
RNA: B2 RNA with U25A, U26G, G28A, U29G, U31G
DNA 1: CAATCTGAATTCCGGTCTCCC
DNA 2: TGGTGGCTACGACGGGATT
B8: GAAUGGU (DNA:RNA)
RNA: B1 RNA with G26A, G27A, C28U, C29G, A30G, A31U
DNA 1: CAATCTGAATTCCGGTCTCCC
DNA 2: TGGTGGCTACGACGGGATT
B9: GAUUGGC (DNA:RNA)
RNA: B1 RNA with G26A, G27U, C28U, C29G, A30G, A31C
DNA 1: CAATCTGAATTCCGGTCTCCC
DNA 2: TGGTGGCTACGACGGGATT
B10: GAAUGGC (DNA:RNA)
RNA: B1 RNA with G26A, G27A, C28U, C29G, A30G, A31C
DNA 1: CAATCTGAATTCCGGTCTCCC
DNA 2: TGGTGGCTACGACGGGATT
B11: GGAUGGU (DNA:RNA)
RNA: B1 RNA with G27A, C28U, C29G, A30G, A31U
DNA 1: CAATCTGAATTCCGGTCTCCC
DNA 2: TGGTGGCTACGACGGGATT
B12: CGAUGGC (DNA:RNA)
RNA: B1 RNA with G25C, G27A, C28U, C29G, A30G, A31C
DNA 1: CAATCTGAATTCCGGTCTCCC
DNA 2: TGGTGGCTACGACGGGATT
B13: GAUGGUU (DNA:RNA)
RNA: B2 RNA with U25G, U26A, C27U, U29G, C30U
DNA 1: CAATCTGAATTCCGGTCTCCC
DNA 2: TGGTGGCTACGACGGGATT
B14: GAGAAAU (DNA:RNA)
RNA: B1 RNA with G26A, C28A, C29A, A31U
DNA 1: CAATCTGAATTCCGGTCTCCC
DNA 2: TGGTGGCTACGACGGGATT
B15: GAACCCG (DNA:RNA)
RNA: B1 RNA with G26A, G27A, A30C, A31G
DNA 1: CAATCTGAATTCCGGTCTCCC
DNA 2: TGGTGGCTACGACGGGATT
B16: CCUUUUU (DNA:RNA)
RNA: B2 RNA with U25C, U26C, C27U, G28U, C30U
DNA 1: CAATCTGAATTCCGGTCTCCC
DNA 2: TGGTGGCTACGACGGGATT
B17: CGCACUG (DNA:RNA)
RNA: B1 RNA with G25C, G27C, C28A, A30U, A31G
DNA 1: CAATCTGAATTCCGGTCTCCC
DNA 2: TGGTGGCTACGACGGGATT
B18: GUAUUUU (DNA:RNA)
RNA: B2 RNA with U25G, C27A, G28U, C30U
DNA 1: CAATCTGAATTCCGGTCTCCC
DNA 2: TGGTGGCTACGACGGGATT
B19: ACCAGGA (DNA:RNA)
RNA: B1 RNA with G25A, G26C, G27C, C28A, C29G, A30G
DNA 1: CAATCTGAATTCCGGTCTCCC
DNA 2: TGGTGGCTACGACGGGATT
B20: AGGAUUG (DNA:RNA)
RNA: B1 RNA with G25A, C28A, C29U, A30U, A31G
DNA 1: CAATCTGAATTCCGGTCTCCC
DNA 2: TGGTGGCTACGACGGGATT
B21: AGGGAUG (DNA:RNA)
RNA: B1 RNA with G25A, C28G, C29A, A30U, A31G
DNA 1: CAATCTGAATTCCGGTCTCCC
DNA 2: TGGTGGCTACGACGGGATT
B22: AGGAGAC (DNA:RNA)
RNA: B1 RNA with G25A, C28A, C29G, A31C
DNA 1: CAATCTGAATTCCGGTCTCCC
DNA 2: TGGTGGCTACGACGGGATT
B23: AGGGGGA (DNA:RNA)
RNA: B1 RNA with G25A, C28G, C29G, A30G
DNA 1: CAATCTGAATTCCGGTCTCCC
DNA 2: TGGTGGCTACGACGGGATT
B24: AGGAUGU (DNA:RNA)
RNA: B1 RNA with G25A, C28A, C29U, A30G, A31U
DNA 1: CAATCTGAATTCCGGTCTCCC
DNA 2: TGGTGGCTACGACGGGATT
B25: AGGAGGA (DNA:RNA)
RNA: B1 RNA with G25A, C28A, C29G, A30G
DNA 1: CAATCTGAATTCCGGTCTCCC
DNA 2: TGGTGGCTACGACGGGATT
B26: AGGAAUC (DNA:RNA)
RNA: B1 RNA with G25A, C28A, C29A, A30U, A31C
DNA 1: CAATCTGAATTCCGGTCTCCC
DNA 2: TGGTGGCTACGACGGGATT
B27: AGGAAUG (DNA:RNA)
RNA: B1 RNA with G25A, C28A, C29A, A30U, A31G
DNA 1: CAATCTGAATTCCGGTCTCCC
DNA 2: TGGTGGCTACGACGGGATT
B28: UACUCAU (DNA:RNA)
RNA: B2 RNA with U26A, G28U, U29C, C30A
DNA 1: CAATCTGAATTCCGGTCTCCC
DNA 2: TGGTGGCTACGACGGGATT
B29: CUACUCU (DNA:RNA)
RNA: B2 RNA with U25C, C27A, G28C
DNA 1: CAATCTGAATTCCGGTCTCCC
DNA 2: TGGTGGCTACGACGGGATT
B30: ACAGGAC (DNA:RNA)
RNA: B1 RNA with G25A, G26C, G27A, C28G, C29G, A31C
DNA 1: CAATCTGAATTCCGGTCTCCC
DNA 2: TGGTGGCTACGACGGGATT
B31: GGGAGUU (DNA:RNA)
RNA: B1 RNA with C28A, C29G, A30U, A31U
DNA 1: CAATCTGAATTCCGGTCTCCC
DNA 2: TGGTGGCTACGACGGGATT

Molecular target: T1, RBFOX1 RRM RbFoxmut (Fox-RRM*) (Homo sapiens, UniProt Q9NWB1 109-208, R118D;E147R;N151S;E152T)
T1 sequence: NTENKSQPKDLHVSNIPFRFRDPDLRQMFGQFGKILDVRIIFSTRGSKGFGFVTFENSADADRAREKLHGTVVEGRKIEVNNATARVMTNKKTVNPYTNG
Assay: EMSA; HiTS-Eq, 1 nM pool, 10 min; buffer printed only for the single-RNA assays: 10 mM Tris pH 7.5, 150 mM NaCl, 3.4 mM EDTA, 0.001% NP-40, 30 C
Settings: tags: His6 N-terminal (pET28a); label: 5' 32P
Outline: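 These values rest on relative association constants, computed from read-count changes of each RNA species versus the control reaction and normalised to the cognate motif. Reads came from free RNA recovered by 8% native PAGE after purified RbFox RRM (wild type or mutant) at increasing concentrations was equilibrated for 10 min in 50 µL with 1 nM of a 5′-radiolabelled pool with 7 randomized nucleotides and DNA-annealed flanks.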

Row | Binder | binding signal
1 | B1 | 0.0698 KA relative to UGCAUGU
2 | B2 | 0.0697 KA relative to UGCAUGU
3 | B3 | 0.0756 KA relative to UGCAUGU
4 | B4 | 0.0752 KA relative to UGCAUGU
5 | B5 | 0.111 KA relative to UGCAUGU
6 | B6 | 0.0892 KA relative to UGCAUGU
7 | B7 | 0.113 KA relative to UGCAUGU
8 | B8 | 0.748 KA relative to UGCAUGU
9 | B9 | 0.145 KA relative to UGCAUGU
10 | B10 | 0.592 KA relative to UGCAUGU
11 | B11 | 0.201 KA relative to UGCAUGU
12 | B12 | 0.101 KA relative to UGCAUGU
13 | B13 | 0.0937 KA relative to UGCAUGU
14 | B14 | 0.0893 KA relative to UGCAUGU
15 | B15 | 0.0645 KA relative to UGCAUGU
16 | B16 | 0.0758 KA relative to UGCAUGU

Row | Binder | binding signal
17 | B17 | 0.125 KA relative to UGCAUGU
18 | B18 | 0.118 KA relative to UGCAUGU
19 | B19 | 0.0755 KA relative to UGCAUGU
20 | B20 | 0.583 KA relative to UGCAUGU
21 | B21 | 0.476 KA relative to UGCAUGU
22 | B22 | 0.0904 KA relative to UGCAUGU
23 | B23 | 0.149 KA relative to UGCAUGU
24 | B24 | 0.339 KA relative to UGCAUGU
25 | B25 | 0.084 KA relative to UGCAUGU
26 | B26 | 0.261 KA relative to UGCAUGU
27 | B27 | 1.4 KA relative to UGCAUGU
28 | B28 | 0.0982 KA relative to UGCAUGU
29 | B29 | 0.0641 KA relative to UGCAUGU
30 | B30 | 0.0906 KA relative to UGCAUGU
31 | B31 | 0.09 KA relative to UGCAUGU
